Screening data deposited in PubChem BioAssay by The Scripps Research Institute Molecular Screening Center.
MITF inh: MITF inhibitors, primary screen, biochemical, AlphaScreen, human; Microphthalmia-associated transcription factor (Homo sapiens), O75030; AlphaScreen MITF homodimerization, bead proximity signal; inhibition, % at 2.6 µM; hit rate 0.91% among 650,000; AID 1259374, 2018; in the data active means inhibition above about 50%;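 further: 0% = vehicle wells with protein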
Target sequence (O75030 whole entry, looked up): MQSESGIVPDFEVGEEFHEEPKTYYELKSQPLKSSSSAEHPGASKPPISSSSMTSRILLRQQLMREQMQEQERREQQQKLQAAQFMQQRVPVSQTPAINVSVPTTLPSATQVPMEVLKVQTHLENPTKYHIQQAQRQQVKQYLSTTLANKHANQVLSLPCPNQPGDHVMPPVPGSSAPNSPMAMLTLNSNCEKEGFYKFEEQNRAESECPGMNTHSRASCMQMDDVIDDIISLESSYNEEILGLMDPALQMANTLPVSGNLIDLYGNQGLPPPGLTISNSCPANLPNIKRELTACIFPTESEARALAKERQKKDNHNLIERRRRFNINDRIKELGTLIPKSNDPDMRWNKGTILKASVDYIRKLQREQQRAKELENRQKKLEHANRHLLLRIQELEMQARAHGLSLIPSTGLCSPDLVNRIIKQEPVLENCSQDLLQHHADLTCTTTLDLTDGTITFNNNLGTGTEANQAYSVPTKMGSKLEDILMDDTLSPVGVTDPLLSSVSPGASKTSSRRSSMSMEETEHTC
TEAD-YAP inh: TEAD-YAP interaction inhibition, primary screen, TEAD-YAP interaction inhibitor project, luminescence, HEK-TIYL cells; inhibition, % at 9.12 µM; hit rate 1.4% among 640,000; TEAD-Gal4/YAP UAS-luciferase luminescence; in the data active means inhibition above about 32%;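 further: 0% = median of test compound wells and 100% = reference inhibitor wells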
FBW7 activator: FBW7 E3 ligase activators, primary screen, biochemical, AlphaScreen, human | AlphaScreen FBW7–phospho-cyclin E peptide binding, activator screen | AID 1259310, 2017 | normalized activity (activation), % at 26.1 µM | hit rate 0.13% among 650,000; in the data active means normalized activity above about 1.9%;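 further: purified mutant Fbw7 with reduced substrate affinity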
GPR151 ag: activators of human GPR151, primary screen, cell-based, PathHunter beta-arrestin, luminescence | hit rate 1% among 650,000 | G-protein coupled receptor 151 (Homo sapiens), Q8TDV0 | PathHunter beta-arrestin GPR151 cells | AID 1508602, 2020 | activation, % at 11.2 µM; in the data active means activation above about 4.9%;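 further: 0% = median of compound wells and 100% = cells with positive control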
MITF inh conf: MITF inhibitors, retest of hits, confirmation, biochemical, AlphaScreen, triplicate; shares compounds with MITF inh; AlphaScreen MITF homodimerization, biotin/His-MITF beads; inhibition, % at 2.6 µM; hit rate 16% among 4,700; AID 1259372, 2018;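 active means inhibition above a cutoff derived from the DMSO control wells, cut at about 28% in these data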;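 further: 0% = MITF dimer wells with DMSO only; inhibitors lower the bead chemiluminescence by keeping MITF from dimerizing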
AlphaScreen intf2: AlphaScreen optical interference compounds, counter-screen for MITF inhibitor project, biochemical, triplicate; shares compounds with MITF inh; LysRS AlphaScreen counterscreen, signal interference; inhibition, % at 2.6 µM; hit rate 7.6% among 4,700;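 active means inhibition above a cutoff derived from the DMSO control wells, cut at about 30% in these data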
An asterisk follows results filed as active; . = no result given; ! = a repeat was not active. Most compounds without a hit are left out; they make up all but 3.4% or so of the library.

SMILES | MITF inh | TEAD-YAP inh | FBW7 activator | GPR151 ag | MITF inh conf | AlphaScreen intf2
O=C(NCc1ccccc1)N(Cc1ccco1)Cc1cc2cc3c(cc2[nH]c1=O)OCO3 | 15 | 17 | 0 | 0 | . | .
N/C(=N\N=C(/N)c1ccccn1)c1ccccn1 | 107* | 61* | -1 | -6 | 100* | 100*
CC(=O)NC1=NC(=O)/C(=C/c2ccc(-c3ccc(Cl)cc3)o2)S1 | -2 | -12 | 0 | 0 | . | .
NS(=O)(=O)c1ccc(N=Cc2ccc[nH]2)cc1 | -2 | -5 | 0 | -1 | . | .
O=C(CN1CCOCC1)NNc1nc(-c2ccccc2)c2cc(Cl)ccc2n1 | 3 | 19 | 0 | 1 | . | .
CCCS(=O)(=O)N1CCN(C2CCCCC2)CC1 | 53* | 3 | 0 | -2 | 6 | 17
Cc1ccc(-n2ncc(C#N)c2/N=C/N2CCN(C)CC2)cc1 | 56* | -5 | 0 | 2 | 2 | 12
CC1CCN(c2ncnc3c2cnn3-c2ccc(Cl)cc2)CC1 | 4 | 20 | 0 | 1 | . | .
COc1cc(NC(=O)c2cccc(-n3cc(Nc4cnnn4-c4ccccc4)cn3)c2)ccc1N1CCOCC1 | 7 | 18 | 0 | -2 | . | .
O=C(Cc1ccccc1)NCC(=O)OCc1ccc(Cl)cc1 | -4 | -20 | 0 | 1 | . | .
S=C(Nc1ccc2c(c1)OCO2)Nc1ccc2c(c1)OCO2 | 2 | -18 | 0 | -1 | . | .
CCc1c(C)nc(SCC(=O)NCc2cccnc2)[nH]c1=O | 8 | -1 | 0 | 0 | . | .
N[C@H](Cc1ccc(I)cc1)C(=O)O | 5 | -4 | 0 | -1 | . | .
O=Cc1cccc(OCCCn2cnc3ccccc32)c1 | 66* | 14 | 0 | 2 | 26 | 10
O=C1c2cccnc2C(=O)N1c1ccc(N2C(=O)c3cccnc3C2=O)c(Cl)c1 | 70* | -2 | -1 | -1 | 19 | 31*
COc1cc(C(=O)Nc2ccccc2)c2ccccc2n1 | 5 | 24 | 0 | 0 | . | .
O=C(CNC1CCCCC1)Nc1ccc(C(=O)N2CCCCC2)cc1 | 53* | 0 | 0 | 0 | 7 | 14
CCOC(=O)C1=C(c2ccccc2)Nc2ncnn2C1c1ccc(CC)cc1 (stereo not drawn) | 3 | -6 | 0 | 3 | . | .
Nc1nonc1N=NN(CC(=O)Nc1c(Cl)cccc1Cl)c1nonc1N | 8 | -3 | 0 | -1 | . | .
O=C(Nc1ccccc1)c1cccc(N2CCCC2CO)n1 (stereo not drawn) | 11 | -28 | 0 | -1 | . | .
COC(=O)COc1cccc2c1ccc1c3c(c(=O)oc12)CCCC3 | 6 | 0 | 0 | 0 | . | .
Fc1ccccc1CNC1CCN(Cc2ccccc2)CC1 | 51* | 0 | 0 | 0 | -12 | 0
COC(=O)c1c(NC(=O)CCCOc2ccc(C)cc2)sc2c1CCCC2 | 78* | 8 | 0 | 0 | 0 | 8
C=C(C)CNC(=S)Nc1ccccc1 | 77*! | -11 | 0 | 4 | -8 | -8
CC1CCCN(C(=O)C2CC(=O)c3sc(NC(=O)c4c(F)cccc4Cl)nc3C2)C1 (stereo not drawn) | 3 | -16 | 0 | 0 | . | .
SMILES | MITF inh | TEAD-YAP inh | FBW7 activator | GPR151 ag | MITF inh conf | AlphaScreen intf2
O=c1[nH]c2ccccc2n1CN1CCc2ccccc2C1 | 51* | -1 | 0 | 1 | 11 | 13
CCCNC(=O)CCc1nc(-c2ccccc2Cl)no1 | -3 | 3 | 0 | -1 | . | .
COc1ccc(CNS(=O)(=O)c2ccc(C3CNC(=O)C3)cc2)cc1 (stereo not drawn) | 9 | 12 | 1 | 0 | . | .
Cc1ccc(-c2ncn(-c3ccc(Nc4ncc5ccc(-c6cnn(C)c6)cc5n4)cc3)n2)cn1 | 24 | 20 | 1 | 0 | . | .
Cc1ccc(CN(C)S(=O)(=O)c2ccc3ccccc3c2)cc1 | -4 | 9 | 0 | 2 | . | .
COc1ccc(C)cc1S(=O)(=O)n1c(C)nc2ccccc21 | -1 | -14 | 0 | -1 | . | .
Cc1ccc(C(=O)Nc2ccccc2C#N)c(Cl)c1 | 63* | -32 | 1 | 0 | 5 | 7
CC(=O)c1ccc2c(c1)CC(c1nc3ncc(-c4ccnc(N)n4)cc3[nH]1)CO2 (stereo not drawn) | 51* | 11 | 1 | 2 | 23 | -12
CC1CCCC(N2CCN(Cc3ccc4c(c3)OCO4)CC2)C1 (stereo not drawn) | 68* | -17 | 1 | -1 | -1 | 0
COc1cc(OC)c(OC)cc1CN1CCN(CC2CC3C=CC2C3)CC1 (stereo not drawn) | 57* | -4 | 0 | 1 | -6 | -8
CCOc1ccccc1CNC(=O)c1cc(-c2ccc(F)cc2)on1 | 1 | 8 | 0 | 0 | . | .
COc1ccc(OCCNCc2ccco2)cc1 | 52* | 0 | 0 | 2 | -18 | -2
CCC1(C2CCN(C(=O)C3CCCC3)CC2)NC(=O)N(CCc2scnc2C)C1=O (stereo not drawn) | 20 | 0 | 1 | 0 | . | .
COc1cccc(-c2cc(CNC(=O)c3ccc4c(c3)OCO4)no2)c1 | 51* | 3 | 0 | 1 | 9 | -11
CCN1CCN(CCCCOc2ccccc2C=O)CC1 | 58* | 16 | 0 | -1 | 7 | 7
O=[N+]([O-])c1ccccc1OCCN1CCCC1 | 10 | -5 | 0 | 0 | . | .
Cc1cc(C)cc(Cn2c(NCCCN3CCOCC3)cc(=O)n(C)c2=O)c1 | 70* | -6 | 0 | 1 | 11 | 19
CCOC(=O)c1c(NC(=O)CN2CCN(C)CC2)sc2c1CC(C)(C)NC2(C)C | 53* | 6 | 0 | 1 | -2 | 1
Cc1cc(C(F)(F)F)nc(NC(=O)NC(=O)c2ccc(F)cc2)n1 | -5 | 1 | 0 | 0 | . | .
Cc1ccccc1OCCNCC(C)O (stereo not drawn) | 53* | 1 | 0 | 0 | 4 | 9
COCCCNCCOc1ccc(C(C)C)c(C)c1 | 60* | -11 | 0 | 0 | -1 | 6
COc1ccc(CN2CCN(C3CCCCC3)CC2)cc1OCc1ccccc1 | 62* | 12 | 0 | -1 | -3 | -4
COc1ccc(CN2CCN(Cc3ccc(F)cc3)CC2)cc1OCc1ccccc1 | 79* | -5 | 0 | 0 | 16 | 19
Cc1cc(C)c(OCCN2CCOCC2)c(Cl)c1 | 54* | 6 | 1 | -1 | 17 | 12
COc1cc(C(C)=O)ccc1OCCN1CCN(Cc2ccccc2)CC1 | 62* | 11 | 1 | -1 | 6 | 10
NC(=O)CSc1nc2ccccc2n1CC(=O)N1CCOCC1 | 62* | -6 | 0 | 2 | 13 | 14
Cc1nn(C)c(C)c1-c1cc(NCCCN2CCCC2=O)nc(N)n1 | 2 | -5 | 0 | 2 | . | .
